# Test results as given in article PMC7862700, “An all-to-all approach to the identification of sequence-specific readers for epigenetic DNA modifications on cytosine”.
# Key:
# Assay in all cases: DAPPL (digital affinity profiling via proximity ligation, sequencing); 10 mM Tris-HCl pH 7.5, 50 mM NaCl, 1 mM DTT, 4% glycerol, room temperature, 30 min; GST-TFs on glutathione beads, 16-mer random dsDNA library, 0.1% formaldehyde crosslink after washing; high values mean tight binding
# FEV = biological target: T1, FEV (Homo sapiens, UniProt Q99581 1-238); conditions: protein: recombinant; tags: N-terminal GST; dsDNA, one strand shown
# T1 sequence: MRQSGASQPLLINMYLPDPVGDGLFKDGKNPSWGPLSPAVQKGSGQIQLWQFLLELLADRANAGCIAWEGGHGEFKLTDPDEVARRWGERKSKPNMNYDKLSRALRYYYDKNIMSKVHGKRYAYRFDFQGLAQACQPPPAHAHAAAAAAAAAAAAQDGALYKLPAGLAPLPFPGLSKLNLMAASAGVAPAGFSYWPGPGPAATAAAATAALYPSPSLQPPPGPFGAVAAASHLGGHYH
# How it was run: (§1)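 Beads coated with glutathione captured GST-fused human transcription factors that had been expressed in yeast, and the factors were then given DNA barcodes and pooled with a tag-only sample. The pools were incubated with 200 nmole of a random double-stranded 16-mer DNA library in Tris/NaCl/DTT/glycerol buffer for 30 min at room temperature, washed, crosslinked with 0.1% formaldehyde and proximity-ligated with BsaI/T4 ligase at 37 °C for 1 h. PCR amplification and Illumina NextSeq500 sequencing came last. Binding signal is each hexamer's read frequency for a factor divided by its frequency for the tag-only sample.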
# ETV5 = ETV5 (Homo sapiens, UniProt P41161 1-510); conditions: protein: recombinant; tags: N-terminal GST; dsDNA, one strand shown
# ETV5, sequence (P41161 whole entry): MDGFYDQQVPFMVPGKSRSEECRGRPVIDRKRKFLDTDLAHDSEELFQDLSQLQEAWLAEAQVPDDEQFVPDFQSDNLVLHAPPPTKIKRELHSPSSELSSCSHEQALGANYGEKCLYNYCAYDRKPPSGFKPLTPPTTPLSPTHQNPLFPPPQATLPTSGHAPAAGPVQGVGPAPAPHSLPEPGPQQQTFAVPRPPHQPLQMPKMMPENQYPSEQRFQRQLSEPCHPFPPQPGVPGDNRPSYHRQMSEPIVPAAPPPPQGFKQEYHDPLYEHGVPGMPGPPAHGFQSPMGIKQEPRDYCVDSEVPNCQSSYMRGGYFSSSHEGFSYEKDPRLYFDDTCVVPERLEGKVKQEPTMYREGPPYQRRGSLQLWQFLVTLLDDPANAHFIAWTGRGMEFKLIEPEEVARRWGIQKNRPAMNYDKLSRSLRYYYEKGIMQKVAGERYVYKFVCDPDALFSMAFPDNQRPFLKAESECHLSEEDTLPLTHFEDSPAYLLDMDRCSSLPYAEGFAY
# How it was run: as §1
# HSF1 = HSF1 (Homo sapiens, UniProt Q00613 1-529); conditions: protein: recombinant; tags: N-terminal GST; chain copies: 3; dsDNA, one strand shown
# HSF1, sequence (Q00613 whole entry): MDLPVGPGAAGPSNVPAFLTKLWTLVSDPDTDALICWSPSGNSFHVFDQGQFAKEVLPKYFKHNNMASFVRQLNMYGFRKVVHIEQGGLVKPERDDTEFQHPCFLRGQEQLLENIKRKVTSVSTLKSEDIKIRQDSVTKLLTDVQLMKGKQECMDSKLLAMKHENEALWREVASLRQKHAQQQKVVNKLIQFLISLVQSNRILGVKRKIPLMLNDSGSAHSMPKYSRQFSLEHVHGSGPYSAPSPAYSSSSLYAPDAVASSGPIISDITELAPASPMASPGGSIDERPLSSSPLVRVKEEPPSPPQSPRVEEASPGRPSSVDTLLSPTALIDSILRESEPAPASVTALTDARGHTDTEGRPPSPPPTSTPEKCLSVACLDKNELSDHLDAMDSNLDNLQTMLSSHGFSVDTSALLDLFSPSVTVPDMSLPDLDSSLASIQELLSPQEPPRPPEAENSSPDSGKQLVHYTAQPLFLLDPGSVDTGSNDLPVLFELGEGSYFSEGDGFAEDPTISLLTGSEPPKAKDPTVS
# How it was run: as §1
# SPIC = biological target: T2, SPIC (Homo sapiens, UniProt Q8N5J4 1-248); conditions: protein: recombinant; tags: N-terminal GST; dsDNA, one strand shown
# T2 sequence: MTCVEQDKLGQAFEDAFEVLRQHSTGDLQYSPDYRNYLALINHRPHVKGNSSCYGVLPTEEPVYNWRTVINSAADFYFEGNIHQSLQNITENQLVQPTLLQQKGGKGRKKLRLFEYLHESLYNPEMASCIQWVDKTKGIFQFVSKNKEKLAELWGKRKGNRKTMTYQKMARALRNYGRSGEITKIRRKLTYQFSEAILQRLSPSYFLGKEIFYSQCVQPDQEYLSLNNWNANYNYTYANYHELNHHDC
# How it was run: as §1
# ELF4 = ELF4 (Homo sapiens, UniProt Q99607 1-663); conditions: protein: recombinant; tags: N-terminal GST; dsDNA, one strand shown
# ELF4, sequence (Q99607 whole entry): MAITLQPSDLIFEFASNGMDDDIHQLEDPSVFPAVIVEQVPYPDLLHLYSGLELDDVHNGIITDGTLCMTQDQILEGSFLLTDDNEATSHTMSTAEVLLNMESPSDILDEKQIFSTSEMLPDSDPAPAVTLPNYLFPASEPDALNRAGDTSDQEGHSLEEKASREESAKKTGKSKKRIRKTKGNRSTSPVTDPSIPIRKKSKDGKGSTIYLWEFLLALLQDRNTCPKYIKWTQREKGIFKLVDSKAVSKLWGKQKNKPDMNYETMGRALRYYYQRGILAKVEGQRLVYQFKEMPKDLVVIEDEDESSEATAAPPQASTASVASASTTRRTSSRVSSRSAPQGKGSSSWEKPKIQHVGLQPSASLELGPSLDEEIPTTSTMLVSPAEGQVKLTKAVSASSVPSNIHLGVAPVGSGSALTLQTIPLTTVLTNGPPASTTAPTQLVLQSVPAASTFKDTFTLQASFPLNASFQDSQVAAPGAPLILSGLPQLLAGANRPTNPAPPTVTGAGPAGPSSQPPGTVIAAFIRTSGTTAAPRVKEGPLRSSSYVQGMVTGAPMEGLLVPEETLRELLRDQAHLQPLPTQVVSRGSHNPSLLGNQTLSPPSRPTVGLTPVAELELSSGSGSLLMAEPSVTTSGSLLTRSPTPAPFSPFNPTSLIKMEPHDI
# How it was run: as §1
# ELK4 = biological target: T3, ELK4 (Homo sapiens, UniProt P28324-2 1-405); conditions: protein: recombinant; tags: N-terminal GST; dsDNA, one strand shown
# T3 sequence: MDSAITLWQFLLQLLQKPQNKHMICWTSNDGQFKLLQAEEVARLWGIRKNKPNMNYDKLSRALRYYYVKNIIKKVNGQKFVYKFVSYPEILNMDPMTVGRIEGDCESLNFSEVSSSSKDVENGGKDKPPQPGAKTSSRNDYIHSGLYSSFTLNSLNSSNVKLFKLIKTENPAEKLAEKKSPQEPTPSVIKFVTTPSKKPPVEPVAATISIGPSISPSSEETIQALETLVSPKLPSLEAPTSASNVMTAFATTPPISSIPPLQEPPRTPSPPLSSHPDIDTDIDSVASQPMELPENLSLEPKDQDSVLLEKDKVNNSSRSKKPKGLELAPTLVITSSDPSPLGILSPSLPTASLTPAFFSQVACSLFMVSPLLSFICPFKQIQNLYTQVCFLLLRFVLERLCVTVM
# How it was run: as §1
# ETV2 = biological target: T4, ETV2 (Homo sapiens, UniProt O00321 1-342); conditions: protein: recombinant; tags: N-terminal GST; dsDNA, one strand shown
# T4 sequence: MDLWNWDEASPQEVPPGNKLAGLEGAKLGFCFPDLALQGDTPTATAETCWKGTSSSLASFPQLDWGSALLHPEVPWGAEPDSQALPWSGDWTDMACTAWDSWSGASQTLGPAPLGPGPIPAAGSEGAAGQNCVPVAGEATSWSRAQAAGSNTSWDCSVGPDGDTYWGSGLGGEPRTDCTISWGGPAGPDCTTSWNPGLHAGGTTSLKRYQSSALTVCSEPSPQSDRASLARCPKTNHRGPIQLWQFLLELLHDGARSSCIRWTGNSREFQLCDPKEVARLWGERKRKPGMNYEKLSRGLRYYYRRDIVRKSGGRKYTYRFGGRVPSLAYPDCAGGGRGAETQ
# How it was run: as §1
# ELF3 = biological target: T5, ELF3 (Homo sapiens, UniProt P78545 1-371); conditions: protein: recombinant; tags: N-terminal GST; dsDNA, one strand shown
# T5 sequence: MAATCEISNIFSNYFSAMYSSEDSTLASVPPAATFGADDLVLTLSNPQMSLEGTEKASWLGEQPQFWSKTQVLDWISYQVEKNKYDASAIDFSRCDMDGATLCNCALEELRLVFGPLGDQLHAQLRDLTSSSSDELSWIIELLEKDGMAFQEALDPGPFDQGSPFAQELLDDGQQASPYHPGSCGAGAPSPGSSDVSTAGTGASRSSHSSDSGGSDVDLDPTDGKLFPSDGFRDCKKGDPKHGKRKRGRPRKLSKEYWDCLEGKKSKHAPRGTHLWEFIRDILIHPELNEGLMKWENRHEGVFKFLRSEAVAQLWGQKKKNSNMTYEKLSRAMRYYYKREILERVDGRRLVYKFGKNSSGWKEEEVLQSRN
# How it was run: as §1
# CRX = CRX (Homo sapiens, UniProt O43186 1-299); conditions: protein: recombinant; tags: N-terminal GST; dsDNA, one strand shown
# CRX, sequence (O43186 whole entry): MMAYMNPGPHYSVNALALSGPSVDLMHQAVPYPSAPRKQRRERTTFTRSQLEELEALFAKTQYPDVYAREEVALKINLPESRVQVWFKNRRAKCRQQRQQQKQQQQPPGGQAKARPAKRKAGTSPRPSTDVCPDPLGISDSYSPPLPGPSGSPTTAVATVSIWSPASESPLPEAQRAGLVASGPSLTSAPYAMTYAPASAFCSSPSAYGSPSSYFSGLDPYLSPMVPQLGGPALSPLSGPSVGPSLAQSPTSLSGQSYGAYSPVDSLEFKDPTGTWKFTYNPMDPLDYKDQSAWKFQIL
# How it was run: as §1
# ETV1 = ETV1 (Homo sapiens, UniProt P50549 1-477); conditions: protein: recombinant; tags: N-terminal GST; dsDNA, one strand shown
# ETV1, sequence (P50549 whole entry): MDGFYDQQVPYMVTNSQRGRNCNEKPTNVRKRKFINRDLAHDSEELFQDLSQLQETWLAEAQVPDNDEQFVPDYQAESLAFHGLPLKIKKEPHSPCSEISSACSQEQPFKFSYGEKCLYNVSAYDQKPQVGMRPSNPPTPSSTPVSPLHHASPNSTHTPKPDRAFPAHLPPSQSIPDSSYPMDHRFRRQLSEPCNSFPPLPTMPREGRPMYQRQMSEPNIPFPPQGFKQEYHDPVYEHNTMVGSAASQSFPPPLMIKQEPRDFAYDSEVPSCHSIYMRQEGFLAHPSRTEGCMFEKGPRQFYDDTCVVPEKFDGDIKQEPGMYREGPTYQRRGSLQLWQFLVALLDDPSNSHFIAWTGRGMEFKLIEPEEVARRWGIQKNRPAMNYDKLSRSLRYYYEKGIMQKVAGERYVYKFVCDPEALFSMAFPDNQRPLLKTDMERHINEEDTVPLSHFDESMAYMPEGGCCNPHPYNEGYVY
# How it was run: as §1
# ERF = biological target: T6, ERF (Homo sapiens, UniProt P50548 1-548); conditions: protein: recombinant; tags: N-terminal GST; dsDNA, one strand shown
# T6 sequence: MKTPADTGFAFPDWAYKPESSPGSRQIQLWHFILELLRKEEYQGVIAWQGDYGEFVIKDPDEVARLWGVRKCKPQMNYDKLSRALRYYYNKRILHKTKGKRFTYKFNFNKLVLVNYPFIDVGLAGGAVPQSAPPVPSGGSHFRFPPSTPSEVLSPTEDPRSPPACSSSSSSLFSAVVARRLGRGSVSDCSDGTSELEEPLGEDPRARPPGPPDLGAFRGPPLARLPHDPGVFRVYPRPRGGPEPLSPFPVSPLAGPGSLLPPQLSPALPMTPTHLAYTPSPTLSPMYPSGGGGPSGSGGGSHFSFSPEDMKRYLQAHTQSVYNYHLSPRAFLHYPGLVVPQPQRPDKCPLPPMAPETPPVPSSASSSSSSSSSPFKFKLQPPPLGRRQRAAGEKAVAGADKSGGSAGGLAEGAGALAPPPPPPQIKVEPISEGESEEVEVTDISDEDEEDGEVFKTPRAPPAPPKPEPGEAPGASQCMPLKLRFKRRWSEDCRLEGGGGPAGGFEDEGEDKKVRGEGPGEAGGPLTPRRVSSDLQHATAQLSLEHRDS
# How it was run: as §1
# ETV3L = biological target: T7, ETV3L (Homo sapiens, UniProt Q6ZN32 1-361); conditions: protein: recombinant; tags: N-terminal GST; dsDNA, one strand shown
# T7 sequence: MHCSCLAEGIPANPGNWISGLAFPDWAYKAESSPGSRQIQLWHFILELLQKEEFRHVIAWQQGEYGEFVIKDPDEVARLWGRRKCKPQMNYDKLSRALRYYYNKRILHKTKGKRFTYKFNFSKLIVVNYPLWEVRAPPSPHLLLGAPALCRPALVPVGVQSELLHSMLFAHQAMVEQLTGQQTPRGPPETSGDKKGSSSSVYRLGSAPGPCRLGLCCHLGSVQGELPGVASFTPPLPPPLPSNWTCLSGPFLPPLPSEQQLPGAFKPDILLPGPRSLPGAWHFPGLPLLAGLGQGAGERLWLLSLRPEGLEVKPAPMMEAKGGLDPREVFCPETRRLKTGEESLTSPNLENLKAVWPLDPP
# How it was run: as §1
# ETS2 = biological target: T8, ETS2 (Homo sapiens, UniProt P15036 1-469); conditions: protein: recombinant; tags: N-terminal GST; dsDNA, one strand shown
# T8 sequence: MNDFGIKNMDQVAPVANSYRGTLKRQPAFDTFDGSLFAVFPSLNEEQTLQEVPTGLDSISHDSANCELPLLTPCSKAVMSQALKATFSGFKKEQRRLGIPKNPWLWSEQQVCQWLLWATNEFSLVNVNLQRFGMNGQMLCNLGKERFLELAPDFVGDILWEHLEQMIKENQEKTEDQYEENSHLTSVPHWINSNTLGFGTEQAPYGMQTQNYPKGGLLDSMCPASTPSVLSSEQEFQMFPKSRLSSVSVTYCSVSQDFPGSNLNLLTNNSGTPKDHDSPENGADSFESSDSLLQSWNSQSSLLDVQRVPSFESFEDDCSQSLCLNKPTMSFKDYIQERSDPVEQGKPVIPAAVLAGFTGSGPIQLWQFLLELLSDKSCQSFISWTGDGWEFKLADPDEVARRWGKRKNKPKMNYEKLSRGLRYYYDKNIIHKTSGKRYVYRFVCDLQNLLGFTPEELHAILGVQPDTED
# How it was run: as §1
# SPDEF = biological target: T9, SPDEF (Homo sapiens, UniProt O95238 1-335); conditions: protein: recombinant; tags: N-terminal GST; dsDNA, one strand shown
# T9 sequence: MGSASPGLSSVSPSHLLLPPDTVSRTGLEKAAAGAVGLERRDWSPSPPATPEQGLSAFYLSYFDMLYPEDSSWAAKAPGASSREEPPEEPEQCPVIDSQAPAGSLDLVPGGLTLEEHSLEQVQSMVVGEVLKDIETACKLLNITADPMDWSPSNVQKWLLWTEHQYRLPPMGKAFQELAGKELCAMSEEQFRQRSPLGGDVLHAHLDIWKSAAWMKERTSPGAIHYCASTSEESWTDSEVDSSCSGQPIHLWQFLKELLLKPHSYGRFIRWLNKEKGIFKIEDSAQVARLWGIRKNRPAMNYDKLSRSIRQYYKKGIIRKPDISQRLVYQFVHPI
# How it was run: as §1
# ETV7 = biological target: T10, ETV7 (Homo sapiens, UniProt Q9Y603 1-341); conditions: protein: recombinant; tags: N-terminal GST; dsDNA, one strand shown
# T10 sequence: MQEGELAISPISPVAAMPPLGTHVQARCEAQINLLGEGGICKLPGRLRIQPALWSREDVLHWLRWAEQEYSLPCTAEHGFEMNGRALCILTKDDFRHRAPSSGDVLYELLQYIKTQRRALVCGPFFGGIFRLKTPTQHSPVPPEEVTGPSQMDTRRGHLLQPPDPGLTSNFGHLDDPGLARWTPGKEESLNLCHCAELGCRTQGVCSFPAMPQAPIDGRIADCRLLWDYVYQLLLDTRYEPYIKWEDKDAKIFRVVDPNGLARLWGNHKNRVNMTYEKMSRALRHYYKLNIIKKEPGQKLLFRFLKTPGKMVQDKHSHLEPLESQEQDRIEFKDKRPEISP
# How it was run: as §1
# ELF5 = biological target: T11, ELF5 (Homo sapiens, UniProt Q9UKW6-2 1-255); conditions: protein: recombinant; tags: N-terminal GST; dsDNA, one strand shown
# T11 sequence: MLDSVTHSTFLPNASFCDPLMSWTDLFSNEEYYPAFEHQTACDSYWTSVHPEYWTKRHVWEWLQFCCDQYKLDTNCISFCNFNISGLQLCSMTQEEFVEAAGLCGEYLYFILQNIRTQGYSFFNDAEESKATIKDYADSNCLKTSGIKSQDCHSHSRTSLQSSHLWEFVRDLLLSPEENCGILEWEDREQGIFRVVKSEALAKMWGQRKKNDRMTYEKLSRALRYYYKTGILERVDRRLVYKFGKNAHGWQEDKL
# How it was run: as §1
# ETV3 = biological target: T12, ETV3 (Homo sapiens, UniProt P41162-2 1-143); conditions: protein: recombinant; tags: N-terminal GST; dsDNA, one strand shown
# T12 sequence: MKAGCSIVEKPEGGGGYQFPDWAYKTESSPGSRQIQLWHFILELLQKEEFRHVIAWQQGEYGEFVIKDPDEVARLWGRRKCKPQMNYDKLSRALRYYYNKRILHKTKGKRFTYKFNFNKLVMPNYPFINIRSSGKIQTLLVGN
# How it was run: as §1
# ETV6 = ETV6 (Homo sapiens, UniProt P41212 1-452); conditions: protein: recombinant; tags: N-terminal GST; dsDNA, one strand shown
# ETV6, sequence (P41212 whole entry): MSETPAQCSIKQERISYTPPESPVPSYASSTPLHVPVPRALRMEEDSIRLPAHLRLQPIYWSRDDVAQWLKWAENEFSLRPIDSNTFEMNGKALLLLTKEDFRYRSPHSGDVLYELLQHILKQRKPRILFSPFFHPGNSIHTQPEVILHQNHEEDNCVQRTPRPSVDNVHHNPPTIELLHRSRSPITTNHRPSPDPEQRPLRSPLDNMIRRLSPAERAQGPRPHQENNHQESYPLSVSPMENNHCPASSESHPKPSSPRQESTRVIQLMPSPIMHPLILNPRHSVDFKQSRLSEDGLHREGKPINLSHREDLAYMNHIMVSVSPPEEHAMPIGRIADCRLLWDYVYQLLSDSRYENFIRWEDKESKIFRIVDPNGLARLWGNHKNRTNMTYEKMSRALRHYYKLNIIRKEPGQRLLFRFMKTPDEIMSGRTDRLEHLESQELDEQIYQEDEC
# How it was run: as §1
sequence,measurement,setting,value
AATGAG,binding signal,FEV,"1.14 fold enrichment (6-mer frequency, TF over GST control)"
same,binding signal,ETV5,"1.17 fold enrichment (6-mer frequency, TF over GST control)"
same,binding signal,HSF1,"1.05 fold enrichment (6-mer frequency, TF over GST control)"
same,binding signal,SPIC,"1.31 fold enrichment (6-mer frequency, TF over GST control)"
same,binding signal,ELF4,"1.14 fold enrichment (6-mer frequency, TF over GST control)"
same,binding signal,ELK4,"1.14 fold enrichment (6-mer frequency, TF over GST control)"
same,binding signal,ETV2,"1.46 fold enrichment (6-mer frequency, TF over GST control)"
same,binding signal,ELF3,"1.25 fold enrichment (6-mer frequency, TF over GST control)"
same,binding signal,CRX,"1.08 fold enrichment (6-mer frequency, TF over GST control)"
same,binding signal,ETV1,"1.21 fold enrichment (6-mer frequency, TF over GST control)"
same,binding signal,ERF,"1.2 fold enrichment (6-mer frequency, TF over GST control)"
same,binding signal,ETV3L,"1.1 fold enrichment (6-mer frequency, TF over GST control)"
same,binding signal,ETS2,"1.2 fold enrichment (6-mer frequency, TF over GST control)"
same,binding signal,SPDEF,"1.01 fold enrichment (6-mer frequency, TF over GST control)"
same,binding signal,ETV7,"1.15 fold enrichment (6-mer frequency, TF over GST control)"
same,binding signal,ELF5,"1.17 fold enrichment (6-mer frequency, TF over GST control)"
same,binding signal,ETV3,"1.13 fold enrichment (6-mer frequency, TF over GST control)"
same,binding signal,ETV6,"1.32 fold enrichment (6-mer frequency, TF over GST control)"
